{"source": "the antibiotic and cytotoxicity screens of Wong et al. (2023)", "note": "Among all 39,000 compounds or so, about 3,300 (8.5%) were called active. The entries come from a sample that favours actives as a whole.", "data": [{"test_system": "HepG2", "test": "cytotoxicity call (relative viability < 0.9)", "details": "10 µM", "values": [{"smiles": "C[C@@H]1CCCCO[C@@H](CN(C)C(=O)C2CCCCC2)[C@H](C)CN([C@H](C)CO)C(=O)c2cc(NC(=O)Cc3ccccc3)ccc2O1", "cytotoxicity call": "inactive"}, {"smiles": "COc1ccc(NC(=O)Nc2ccc3c(c2)C(=O)N([C@H](C)CO)C[C@@H](C)[C@H](CN(C)Cc2ccc(Oc4ccccc4)cc2)O3)cc1", "cytotoxicity call": "inactive"}, {"smiles": "C[C@@H]1CCCCO[C@H](CN(C)Cc2ccc(C(F)(F)F)cc2)[C@H](C)CN([C@@H](C)CO)C(=O)c2cc(NC(=O)c3ccncc3)ccc2O1", "cytotoxicity call": "inactive"}, {"smiles": "OCC(O)C(O)CO", "note": "(centres undefined)", "cytotoxicity call": "inactive"}, {"smiles": "C[C@H](CO)N1C[C@H](C)[C@@H](CN(C)C(=O)c2ccccc2)OCCCC[C@H](C)Oc2ccc(NS(=O)(=O)c3cccs3)cc2C1=O", "cytotoxicity call": "inactive"}, {"smiles": "C[C@@H]1CN([C@@H](C)CO)C(=O)c2cccc(NC(=O)Nc3cccc4ccccc34)c2O[C@H]1CN(C)S(=O)(=O)c1ccc(OC(F)(F)F)cc1", "cytotoxicity call": "active"}, {"smiles": "C[C@H](CO)N1C[C@H](C)[C@@H](CN(C)CC2CCCCC2)Oc2c(NC(=O)Nc3ccccc3)cccc2C1=O", "cytotoxicity call": "inactive"}, {"smiles": "C[C@H]1CN([C@@H](C)CO)C(=O)Cc2cc(NC(=O)Nc3cccc4c3CCCC4)ccc2O[C@H]1CN(C)S(=O)(=O)c1ccc(Oc2ccccc2)cc1", "cytotoxicity call": "active"}, {"smiles": "C[C@H]1CN([C@@H](C)CO)C(=O)c2cccc(NC(=O)c3cnccn3)c2O[C@@H]1CN(C)S(=O)(=O)c1ccc(Cl)cc1", "cytotoxicity call": "inactive"}, {"smiles": "C[C@@H]1CN([C@@H](C)CO)C(=O)Cc2cc(NC(=O)C3CCCCC3)ccc2O[C@@H]1CN(C)S(C)(=O)=O", "cytotoxicity call": "inactive"}, {"smiles": "C[C@@H]1CCCCO[C@H](CN(C)Cc2ccc3c(c2)OCO3)[C@H](C)CN([C@H](C)CO)C(=O)c2cc(NC(=O)NC3CCCCC3)ccc2O1", "cytotoxicity call": "inactive"}, {"smiles": "CN1CCN(C(=O)C[C@H]2CC[C@@H]3[C@H](COC[C@H](O)CN3S(=O)(=O)c3cccc(Cl)c3)O2)CC1", "cytotoxicity call": "inactive"}, {"smiles": "C[C@H](CO)N1C[C@H](C)[C@H](CN(C)Cc2ccc(C(F)(F)F)cc2)Oc2ccc(NC(=O)CCC(F)(F)F)cc2C1=O", "cytotoxicity call": "inactive"}, {"smiles": "Cc1ccc(S(=O)(=O)N(C)C[C@H]2Oc3cc(C#Cc4ccncc4)ccc3S(=O)(=O)N([C@@H](C)CO)C[C@H]2C)cc1", "cytotoxicity call": "active"}, {"smiles": "CN1CCN(C(=O)C[C@@H]2C=C[C@@H](NC(=O)Nc3ccccc3F)[C@H](CO)O2)CC1", "cytotoxicity call": "inactive"}, {"smiles": "CN(C)CC(=O)N[C@H]1CC[C@H](CCNC(=O)C2CCC2)O[C@H]1CO", "cytotoxicity call": "inactive"}, {"smiles": "C[C@H](CO)N1C[C@H](C)[C@@H](CN(C)C(=O)Nc2ccc(C(F)(F)F)cc2)Oc2ccc(NC(=O)Nc3ccc(C(F)(F)F)cc3)cc2CC1=O", "cytotoxicity call": "active"}, {"smiles": "C[C@H](O)C#Cc1cnc2c(c1)C(=O)N([C@H](C)CO)C[C@H](C)[C@H](CN(C)C(=O)Nc1ccc(C(F)(F)F)cc1)O2", "cytotoxicity call": "inactive"}, {"smiles": "Cc1ccc(S(=O)(=O)N2C[C@H](O)COC[C@@H]3O[C@H](CC(=O)N[C@H]4CCN(Cc5ccccc5)C4)CC[C@H]32)cc1", "cytotoxicity call": "inactive"}, {"smiles": "COc1cccc(CNC(=O)c2cc3c(c(-c4cccc(-c5ccncc5)c4)n2)[C@@H](CCO)N([S@@](=O)C(C)(C)C)C3)c1", "cytotoxicity call": "inactive"}, {"smiles": "NNC(=S)Nc1cccc(F)c1", "cytotoxicity call": "inactive"}, {"smiles": "C[C@@H]1CCCCO[C@@H](CN(C)CC2CC2)[C@@H](C)CN([C@H](C)CO)C(=O)c2cc(NC(=O)Nc3ccc(C(F)(F)F)cc3)ccc2O1", "cytotoxicity call": "active"}, {"smiles": "Cn1nnnc1SCC(=O)NC(C)(C)C", "cytotoxicity call": "inactive"}, {"smiles": "C[C@H](CO)N1C[C@H](C)[C@@H](CN(C)C(=O)Nc2cccc3ccccc23)OCCCC[C@H](C)Oc2ccc(NS(=O)(=O)c3ccc(F)cc3)cc2C1=O", "cytotoxicity call": "inactive"}, {"smiles": "C[C@@H]1CCCCO[C@H](CN(C)Cc2ccc3c(c2)OCO3)[C@@H](C)CN([C@H](C)CO)C(=O)c2cc(NC(=O)Cc3ccccc3)ccc2O1", "cytotoxicity call": "inactive"}, {"smiles": "Cc1cc(O)c(C(=O)NC(C(=O)NC2C(=O)N3C(C(=O)O)=C(CSc4nnnn4C)CSC23)c2ccc(O)cc2)cn1", "note": "(centres undefined)", "cytotoxicity call": "inactive"}, {"smiles": "O=c1[nH][n+](-c2ccccc2)no1", "cytotoxicity call": "inactive"}, {"smiles": "COc1ccc(CN(C)C[C@@H]2OCCCC[C@H](C)Oc3ccc(NC(=O)Nc4c(C)noc4C)cc3C(=O)N([C@@H](C)CO)C[C@H]2C)cc1", "cytotoxicity call": "inactive"}, {"smiles": "CC(C)CC#Cc1ccc2c(c1)O[C@H](CN(C)C(=O)Cc1ccccn1)[C@@H](C)CN([C@@H](C)CO)S2(=O)=O", "cytotoxicity call": "inactive"}, {"smiles": "C[C@H]1CN([C@@H](C)CO)C(=O)c2c(c3ccccc3n2C)-c2ccccc2CO[C@H]1CN(C)C(=O)Nc1cccc(C(F)(F)F)c1", "cytotoxicity call": "inactive"}, {"smiles": "O=C(C[C@H]1C=C[C@H](NC(=O)c2ccncc2)[C@H](CO)O1)NCc1ccncn1", "cytotoxicity call": "inactive"}, {"smiles": "Cc1cccc(N2C[C@@H](CN)OC2=O)c1", "cytotoxicity call": "inactive"}, {"smiles": "C[C@@H]1CN([C@@H](C)CO)C(=O)c2cc(NS(=O)(=O)c3ccc(Cl)cc3)ccc2O[C@@H]1CN(C)Cc1ccc(-c2ccccc2)cc1", "cytotoxicity call": "active"}, {"smiles": "CC(C)(C)S(=O)N1Cc2cc(C(=O)Nc3ccc(-c4ccccc4)cc3)nc(-c3cccc(-c4cccc(F)c4)c3)c2[C@@H]1CCO", "note": "(some centres undefined)", "cytotoxicity call": "active"}, {"smiles": "CN1CCN(C(=O)C[C@@H]2CC[C@H]3[C@@H](COC[C@H](O)CN3C(=O)C3CCOCC3)O2)CC1", "cytotoxicity call": "inactive"}, {"smiles": "O=C(c1ccncc1)N1C[C@H]2[C@@H](c3ccccc31)[C@H](CO)N2C(=O)CN1CCOCC1", "cytotoxicity call": "inactive"}, {"smiles": "Fc1ccc(C2=NNC3=NCCN3C2)cc1F", "cytotoxicity call": "inactive"}, {"smiles": "O=C(C[C@H]1C[C@H]2c3cc(NC(=O)Cc4ccncc4)ccc3O[C@H]2[C@H](CO)O1)NCc1cccc(F)c1", "cytotoxicity call": "inactive"}, {"smiles": "COc1ccc(S(=O)(=O)Nc2ccc3c(c2)CC(=O)N([C@@H](C)CO)C[C@H](C)[C@@H](CN(C)S(=O)(=O)c2cccs2)O3)cc1", "cytotoxicity call": "inactive"}, {"smiles": "Clc1ccc(-c2cnc3ccc(-c4ccccc4)cn23)cc1", "cytotoxicity call": "inactive"}, {"smiles": "Cc1ccc(S(=O)(=O)Nc2ccc3c(c2)C(=O)N([C@H](C)CO)C[C@H](C)[C@@H](CN(C)S(=O)(=O)c2ccc(Cl)cc2)OCCCC[C@H](C)O3)cc1", "cytotoxicity call": "active"}, {"smiles": "NC(=O)CC[C@H]1CCCNC1", "cytotoxicity call": "inactive"}, {"smiles": "C[C@H]1CN([C@@H](C)CO)C(=O)Cc2cc(NC(=O)CCC(F)(F)F)ccc2O[C@H]1CN(C)Cc1ccc(C(=O)Nc2ccccc2N)cc1", "cytotoxicity call": "active"}]}]}
